Here are results for 30 molecules from PubChem BioAssay (NCATS).

The subject of one experiment is MCC-26. As to the kind of experiment: qHTS assay to identify novel small-molecules to repurpose for Merkel cell carcinoma treatment (AID 1296009). Also: nearly all actives have a fitted effect of over 60% in size. The following applies: MCC and control cell lines, CellTiter-Glo viability, 72 h; series mostly up to 46 µM. An outline of the steps: (§1)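 CellTiter-Glo luminescence after 72 hr compound exposure at 37 degree celsius gave cell viability. Libraries NPC and MIPE were run as 8- and 11-point dose responses; RLUs normalized to DMSO (negative) and no-cell (cytotoxicity) controls.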

Another experiment has as its system MCC-13. Described as above. The following applies: MCC and control cell lines, CellTiter-Glo viability, 72 h; series mostly up to 46 µM. An outline of the steps:
as §1

The next experiment concerns UISO. The experiment is described as above. The conditions noted are these: MCC and control cell lines, CellTiter-Glo viability, 72 h; series mostly up to 46 µM. In a few lines: as §1
Another experiment has as its system WaGa. The description is as above. The conditions noted are these: MCC and control cell lines, CellTiter-Glo viability, 72 h; series mostly up to 46 µM. In a few lines:
as §1

A further experiment concerns MKL-2. The description is as above. The following applies: MCC and control cell lines, CellTiter-Glo viability, 72 h; series mostly up to 46 µM. An outline of the steps: as §1
The test system of a further experiment is MKL-1. The description is as above. The following applies: MCC and control cell lines, CellTiter-Glo viability, 72 h; series mostly up to 46 µM. In a few lines: as §1
The next experiment concerns C33A. The experiment is described as follows: Primary qHTS to identify gynecologic anti-cancer compounds using libraries of approved drugs and bioactive compounds (AID 1345084). Also: nearly all actives have a fitted effect of over 55% in size. The following applies: Gynecologic cancer cell panel viability, ATPlite luminescence, 48 h; series mostly up to 57.5 µM. In a few lines: (§2)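 Cells, 1,000 per well, plated 16 h, then exposed 48 h at 37 C to compounds. Viability by ATPlite luminescence after 15 min at room temperature.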

In the next experiment the test system is CASKI. The experiment is described as above. The conditions noted are these: Gynecologic cancer cell panel viability, ATPlite luminescence, 48 h; series mostly up to 57.5 µM. An outline of the steps: as §2

SMILES strings stand for the structures. Records with an inconclusive call do not appear. The source made the active and inactive calls. Calls follow the shape of the dose curve; as a rule, active = well fitted curve in the direction sought with a large enough effect; inconclusive = small, poorly fitted or top-dose-only effect, or another doubt; inactive = no such curve, though single readings can be large; an effect the other way counts as inactive or inconclusive.
Potency is read from the fitted curve at half-maximal effect.

As to `COc1cc2c(cc1O)CCC1C2CC[C@@]2(C)C1CC[C@@H]2O` (stereo not given in full), the Potency result with MCC-26 is “inactive”.
Consider `CS[C@H]1SC[C@@H]2C(=O)N(C)[C@H](C(C)C)C(=O)OC[C@H](NC(=O)c3cnc4ccccc4n3)C(=O)N[C@H](C)C(=O)N(C)[C@@H]1C(=O)N(C)[C@H](C(C)C)C(=O)OC[C@H](NC(=O)c1cnc3ccccc3n1)C(=O)N[C@H](C)C(=O)N2C`, for which the Potency in the experiment on MCC-13 is 0.0296 µM (active); in the experiment with UISO it was 0.0026 µM (active). Moreover, the Potency result in the experiment on WaGa was “inactive”.
Take `C#CCC(Cc1cnc2nc(N)nc(N)c2n1)c1ccc(C(=O)N[C@@H](CCC(=O)O)C(=O)O)cc1` (stereo not given in full): the Potency entry in the experiment on MCC-26 and in the experiment with MKL-2 was “inactive” throughout. Also, in the experiment with WaGa, the Potency is 0.526 µM (active).
With `Cn1c(Nc2ccc(C(F)(F)F)cc2)nc2cc(Oc3ccnc(-c4ncc(C(F)(F)F)[nH]4)c3)ccc21`, in the experiment on MCC-26, the Potency result is “inactive”. The Potency in the experiment on UISO is 3.72 µM (active); in the experiment with WaGa, 18.7 µM (active).
For the molecule `O=c1[nH]c(=O)n([C@H]2C[C@@H](O)[C@@H](CO)O2)cc1F`, the Potency was 0.332 µM (active) in the experiment with MCC-13 and 0.0662 µM (active) in the experiment with WaGa.
On to `COc1ccc(C=Cc2cc(OC)c(OC)c(OC)c2)cc1NC(=O)[C@H](N)CO`, for which the Potency with MKL-2 was 0.0066 µM (active); with UISO, 0.0053 µM (active).
Take `CCN(CC)Cc1ccc2cc(COC(=O)Nc3ccc(C(=O)NO)cc3)ccc2c1`: the Potency in the experiment on MKL-1 is 1.87 µM (active); in the experiment with MKL-2, 0.59 µM (active); in the experiment with UISO, 3.72 µM (active); in the experiment on WaGa it was 0.526 µM (active); with C33A it was 3.55 µM (active); with CASKI it was 6.31 µM (active).
`NC(=O)Nc1sc(-c2ccc(F)cc2)cc1C(N)=O`: the Potency with UISO was 4.69 µM (active); in the experiment on WaGa, 5.26 µM (active).
Regarding `CNC(=O)c1ccc(Nc2cc(Nc3ccccc3S(=O)(=O)C(C)C)c3cc[nH]c3n2)nc1`, the Potency is 2.64 µM (active) in the experiment on MKL-1, 7.43 µM (active) in the experiment with MKL-2, 5.9 µM (active) with UISO and 4.18 µM (active) in the experiment on WaGa.
For `CC[C@]12C=CCN3CC[C@@]4(c5cc([C@@]6(C(=O)OC)C[C@H]7C[C@@H](C(C)(F)F)CN(Cc8c6[nH]c6ccccc86)C7)c(OC)cc5N(C)[C@H]4[C@@](O)(C(=O)OC)[C@H]1OC(C)=O)[C@@H]32`, the Potency with WaGa was 0.0059 µM (active).
Turning to `Cc1ncc(-c2ccnc(Nc3ccc(S(C)(=O)=O)cc3)n2)n1C(C)C`, the Potency in the experiment on CASKI was 7.08 µM (active).
Regarding `COC1=C2C[C@@H](C)C[C@H](OC)[C@@H](O)[C@@H](C)C=C(C)[C@H](OC(N)=O)[C@@H](OC)C=CC=C(C)C(=O)NC(=CC1=O)C2=O`, the Potency is 11.8 µM (active) in the experiment with MKL-1, 8.33 µM (active) in the experiment with MKL-2 and 20.9 µM (active) in the experiment with WaGa.
Regarding `CNC(=O)c1cccc(-c2ccc3c(N4CCOC[C@H]4C)nc(N4CCOC[C@H]4C)nc3n2)c1`, in the experiment with MKL-2, the Potency result was “inactive”. The Potency with UISO was 0.166 µM (active).
Turning to `O=C(Nc1cc2cc[nH]c2cn1)c1ccccc1`, the Potency with MKL-1 is 14.8 µM (active); in the experiment with C33A, 1.41 µM (active); in the experiment on CASKI, 1.78 µM (active).
Turning to `c1cncc(CN2CCC(n3ncc4c(N5CCOCC5)nc(-c5ccc6[nH]ccc6c5)nc43)CC2)c1`, the Potency result with MKL-1 is “inactive”. For the same molecule, the Potency with C33A is 31.6 µM (active); in the experiment on CASKI, 10 µM (active).
Take `CCc1cnn2c(NCc3ccc[n+]([O-])c3)cc(N3CCCC[C@@H]3CCO)nc12`: the Potency is 0.0418 µM (active) in the experiment with MKL-2 and 0.0935 µM (active) in the experiment on UISO.
`C=C1C(=CC=C2CCC[C@]3(C)[C@@H]([C@H](C)CCCC(C)(C)O)CC[C@@H]23)C[C@@H](O)C[C@@H]1O`: the Potency is 16.6 µM (active) with MKL-1, 6.62 µM (active) in the experiment on MKL-2 and 1.48 µM (active) with WaGa.
As for `COc1cc2c(Nc3ccc(Cl)c(Cl)c3F)ncnc2cc1OCC1C[C@@H]2CN(C)C[C@H]2C1`, the Potency with MKL-1 is 7.43 µM (active); with UISO, 4.18 µM (active); with WaGa, 18.7 µM (active).
Turning to `CC(=O)O[C@@]12CO[C@H]1C[C@H](O)[C@@]1(C)C(=O)[C@H](O)C3=C(C)[C@@H](OC(=O)C(O)[C@@H](NC(=O)OC(C)(C)C)c4ccccc4)C[C@@](O)([C@@H](OC(=O)c4ccccc4)[C@@H]21)C3(C)C` (stereo not given in full), the Potency result in the experiment with MKL-1, with MKL-2, in the experiment on UISO and with WaGa was “inactive” throughout.
On to `COc1cc(O)c2c(c1)C1OC1C[C@H](O)[C@H](O)C(=O)C=CC[C@H](C)OC2=O` (stereo not given in full), for which the Potency in the experiment with UISO is 20.9 µM (active).
Take `C=CC(=O)N1CCc2ccc(-n3c(=O)ccc4cnc5ccc(-c6cnn(C)c6)cc5c43)cc21`: the Potency in the experiment with MKL-1 was 1.87 µM (active); in the experiment on MKL-2, 1.87 µM (active); in the experiment on UISO, 6.62 µM (active).
Turning to `CC(C)N1[N]C(=C2C=c3cc(O)ccc3=N2)c2c(N)ncnc21`, the Potency is 10.5 µM (active) with MKL-1, 0.833 µM (active) with UISO and 5.9 µM (active) in the experiment on WaGa.
Take `Cc1[nH]c(C=C2C(=O)Nc3ccccc32)c(C)c1CCC(=O)O`: the results for the Potency with MKL-1, in the experiment on UISO and in the experiment on WaGa were 0.372 µM (active), 0.469 µM (active) and 0.187 µM (active), respectively.
With `Cn1cc(C2=C(c3c4n(c5ccccc35)CCC(CN)C4)C(=O)NC2=O)c2ccccc21` (stereo not given), the Potency with MKL-1, in the experiment on MKL-2 and in the experiment on WaGa was 20.9 µM (active) throughout.
`Oc1cc(-c2nc(-c3ccccc3)[nH]c2-c2ccncc2)ccc1Cl`: the Potency entry in the experiment on MKL-1, in the experiment with MKL-2, with UISO and with C33A was “inactive” each time.
For the molecule `Cc1ccc([N+](=O)[O-])cc1S(=O)(=O)N(C)N=Cc1cnc2ccc(Br)cn12`, the values for the Potency in the experiment on MKL-2 and in the experiment with UISO were 0.209 µM (active) and 0.0418 µM (active), respectively.
With `CCNC(=O)Nc1ccc(-c2nc3c(c(N4CCOC[C@H]4C)n2)CCN(C2COC2)C3)cc1`, the Potency result in the experiment with MKL-2 was “inactive”. Moreover, the Potency in the experiment with UISO was 3.72 µM (active).
For the molecule `Nc1ncn([C@@H]2O[C@H](CO)[C@@H](O)[C@@H]2O)c(=O)n1`, the Potency result in the experiment on MKL-1 and with MKL-2 was “inactive” each time.
For `COc1cc(OC)cc(-c2ccc3ncc4ccc(=O)n(-c5ccc(N6CCNCC6)c(C(F)(F)F)c5)c4c3c2)c1`, the Potency in the experiment on MKL-1 was 18.7 µM (active); in the experiment with MKL-2 it was 8.33 µM (active); in the experiment on UISO, 16.6 µM (active).
For the molecule `COc1ccc(C[C@@H](C)[C@@H](C)Cc2ccc(OC)c(OC)c2)cc1OC`, the Potency with MKL-2 was 3.72 µM (active); in the experiment with UISO, 1.32 µM (active); in the experiment with WaGa, 0.833 µM (active).
